HCMV inh = inhibitors of human cytomegalovirus; AID 1259415; activity change, negative = inhibition, % at 57.5 µM; 410,000 tested, 4.5% active; HFF cells, HCMV-luciferase reporter, 72 h; stronger effect = lower value; in the data active = activity change below about -60%; inconclusive = no clear call, values can overlap the other calls; inactive = above about -39%; also: % is scaled to controls: 0 for no effect and ±100 for the full control effect
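Inhibition of viral replication was scored as loss of reporter luminescence in HFFs infected with HCMV-luciferase (MOI 1 PFU/cell) for 72 h; compounds tested at 2 doses, normalized to buffer and Salinomycin controls.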
Pf growth 48h = P. falciparum growth inhibition at 48 hours (one generation). P. falciparum luciferase growth in erythrocytes, 48 h. 310,000 tested, 5.9% active. Potency, µM (highest dose often 28.7 µM), for the others: at the top dose activity change, negative = inhibition, usual class: inhibitors; also: potency is read from the fitted curve at half-maximal effect; % is scaled to controls: 0 for no effect and ±100 for the full control effect
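First compound was added to culture medium, then infected red cells at 0.1% parasitemia and 2% hematocrit (final). After incubation at 37 C under 5% CO2, luciferase detection reagent was dispensed and light output recorded.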
CHX counter = counter-screen hit for Shiga toxin inhibitors, cycloheximide; cell reporter, cycloheximide protein synthesis inhibition counterscreen; max response, %; 300,000 tested, 12% active; AID 2314; in the data active = max response mostly above about 13%, no sharp cut-off; inactive = mostly below about 14%; also: read at 38.3 µM for the half of the compounds with a filed dose; 0% is about no effect
Pf growth 96h = P. falciparum growth inhibition at 96 hour, primary screen for plastid delayed-death inhibitors | Potency, µM (top dose mostly 28.7 µM), without a hit: at the highest dose activity change, negative = inhibition, actives largely listed as inhibitors | P. falciparum luciferase reporter growth, 96 h | 320,000 tested, 6.9% active; also: potency is read from the fitted curve at half-maximal effect; % is scaled to controls: 0 for no effect and ±100 for the full control effect
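P. falciparum expressing integrated firefly luciferase, in erythrocytes at 2% hematocrit, 0.05% parasitemia, incubated with compounds 96 h at 37 C, 5% CO2. Growth inhibition read as loss of luminescence; two-generation exposure targets delayed-death apicoplast inhibitors.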
Shiga inhibitor = inhibitors of Shiga toxin in Vero cells | Vero cells, Shiga toxin protein synthesis inhibition reporter | inhibition, % at 38.7 µM | 290,000 tested, 9.2% active; in the data active = inhibition mostly above about 28%, no sharp cut-off; inactive = mostly below about 43%; also: 0% is about no effect
HCV inhibitor = blocks hepatitis C virus; 340,000 tested, 3.4% active; Potency, µM (doses to about 41.8 µM), inactives show at the highest dose activity change, negative = inhibition, actives largely listed as inhibitors; Huh7.5.1 HCVcc-Cre infection, luciferase reporter, 44 h; AID 651820; also: potency is read from the fitted curve at half-maximal effect; % is scaled to controls: 0 for no effect and ±100 for the full control effect
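Antiviral activity was scored by luciferase reporter output from cells infected with HCVcc-Cre (~0.5 moi) in presence of compound, 44 h infection period, cells seeded 1,000/well 4 h prior.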
An asterisk follows results filed as active; ? = inconclusive; . = not tested or not shown; + = active, no number; [ ] = dose if it differs, or a comment. Most compounds without a hit are left out; they make up all but 21% or so of the library. Unless noted, calls follow the shape of the dose curve; as a rule, active = well fitted inhibition curve with a large enough effect; inconclusive = small, poorly fitted or top-dose-only effect, or another doubt; inactive = no such curve, though single readings can be large or run the other way.

SMILES | HCMV inh | Pf growth 48h | CHX counter | Pf growth 96h | Shiga inhibitor | HCV inhibitor
CC(NCc1ccc(Cl)c(Cl)c1)C(O)c1ccccc1 (stereo not given) | -71* | ? | -3 | . | -13 | 20%
c1ccc(-c2onc3cc4c(cc23)OCCO4)cc1 | 9 | 166% | 35* | 39% | + | ?
COc1ccc(C(O)c2ncc(-c3ccccc3Cl)[nH]2)cc1 (stereo not given) | -74* | . | . | . | . | .
O=C1CC(N2CCN(C(c3ccccc3)c3ccccc3)CC2)C(=O)N1Cc1ccc(N2CCCC2=O)cc1 (stereo not given) | -7 | 9.3µM* | 9 | 15µM* | 5 | 5%
CCc1ccccc1NC(=O)CN1C(=O)CCn2nc(-c3cccn3C)cc21 | 6 | . | . | . | . | .
O=S(=O)(NCc1csc(-c2ccccc2)n1)c1ccccc1 | 43 | . | . | . | . | .
CN(C(=O)c1cccc(NC(=O)Cc2ccccc2)c1)c1ccccc1 | 0 | 13% | 1 | -27% | 8 | -16%
COc1cccc(-c2ccc(NC(=O)C3CCCN(Cc4ccccn4)C3)cc2)c1 (stereo not given) | -7 | . | . | . | . | .
Cc1nc(-c2noc(-c3ccc(Cl)cc3)n2)c(C(F)(F)F)o1 | -2 | 58% | 7 | 91% | 22 | -2%
O=C(NC1CCCCC1)C(c1ccnc2ccccc12)n1c(=O)c(-c2ccco2)nc2ccccc21 (stereo not given) | 12 | . | . | . | . | .
COc1ccc(C(=O)Oc2c(Sc3ccccc3)c(C)nn2-c2ccccc2)cc1OC | -17 | . | . | . | . | .
O=c1[nH]nnc2c1cnn2-c1ccccc1 | 18 | . | . | . | . | 17%
Cc1ccc2c(c1)cc1c(=O)n(Cc3cccc(Cl)c3)nc(C)n12 | -8 | . | . | . | . | .
CC1(C)Cc2cccc(C(=O)NC3CCN(Cc4ccccc4)CC3)c2O1 | -27 | ? | -1 | ? | -15 | -20%
O=c1c(O)c(-c2cc(O)c(O)c(O)c2)oc2cc(O)ccc12 | . | . | 7 | . | -4 | .
CCCCCCCCCCCCCCCC(=O)Nc1ccn(C2OC(CO)C(O)C2O)c(=O)n1 (stereo not given) | -98* | . | . | . | . | -27%
COc1ccc(NC(=O)c2nnn(Cc3ccccc3C)c2N)c(OC)c1 | -11 | . | . | . | . | .
Cc1cccc(NC(=S)Nc2cccc(C(F)(F)F)c2)n1 | 24 | ? | -2 | ? | -4 | -25%
CCOc1nc(NCCO)nc(NCCC2=CCCCC2)n1 | 22 | ? | 2 | 8.3µM* | -25 | -10%
O=C(Nc1ccc2[nH]ccc2c1)c1ccccc1 | 101 | 164% | 27* | 472% | 32 | 18%
CN(C)CCSc1nc(O)c(-c2ccccc2)c(=O)n1-c1ccccc1 | -2 | 10% | 2 | 34% | -9 | 13%
CCC1CN(CC(=O)NCc2cccc(Br)c2)c2ccccc2S1 (stereo not given) | 17 | . | . | . | . | .
Cc1cc(C)n2nc(CC(=O)NNC(=O)c3ccccc3Cl)nc2n1 | -27 | 38% | 5 | 44% | -9 | 16%
CC[N+](C)(C)CCN(Cc1ccc(Cl)cc1)c1ccccn1 | ? | . | -4 | 2.6µM* | -20 | -2%
CC(=O)c1ccc(N2CCN(c3nc4ccccc4c4nc(-c5cccc(C)c5)nn34)CC2)cc1 | 0 | . | . | . | . | .
SMILES | HCMV inh | Pf growth 48h | CHX counter | Pf growth 96h | Shiga inhibitor | HCV inhibitor
O=C(Nc1ccc(O)cc1)c1ccc(NC(=O)C2CCCO2)cc1 (stereo not given) | -63* | 20% | 8 | ? | 7 | 2%
Nc1nnc(SCC(=O)Nc2ccc(N3CCOCC3)c(Cl)c2)s1 | -9 | -1% | 21* | -29% | 34 | ?
NCCNCCN | . | . | 43* | . | 91* | .
c1ccc(-c2ccccc2OCCCN2CCCC2)cc1 | -3 | -23% | -3 | ? | -8 | -23%
COC(=O)C1=C[C@@H](C(=O)OC)[C@@H]2C3=C(C(=O)[C@@]2(CC(C)C)NC(=O)c2ccccc2)[C@H](C)n2c(=O)n(-c4ccccc4)c(=O)n2[C@@H]3C1 | . | . | -5 | . | 0 | .
CC(C)C(=O)N1CCN(c2ccccc2NC(=O)c2cccc3ccccc23)CC1 | -65* | ? | -2 | ? | 15 | ?
COc1ccccc1CNC(=O)CN1C(=O)c2cccnc2Oc2ccccc21 | -21 | . | . | . | . | .
Cc1ccc(C(=O)CCNc2ccc(Cl)cc2)o1 | 40 | . | 17* | 10µM* | 31 | -23%
CC1Sc2ccc(S(=O)(=O)CCC(=O)Nc3ccc(C(C)C)cc3)cc2NC1=O (stereo not given) | ? | -4% | -2 | 21% | -11 | -29%
O=C(N/N=C/c1ccccc1O)c1cccc2ccccc12 | -21 | 12µM* | 13* | 214% | 21 | ?
Cc1ccc(S(=O)(=O)CC(CN2CCCCC2)N2CCCCC2)cc1 (stereo not given) | -99* | 8.3µM* | 15 | ? | 16 | 16µM*
O=C(CSc1nc(C2CC2)nc2ccccc12)N1CCCCC1 | -11 | ? | -5 | -11% | -5 | -21%
Cc1ccnc(N2C(=O)c3ccccc3C2Nc2ccccc2Cl)c1 (stereo not given) | -10 | ? | 9 | ? | 29* | -16%
COc1cccc2c1c(NC(=O)c1cc(C)on1)nn2C | ? | 60% | -3 | 31% | -11 | 4%
Cc1ccc(NC(=O)CSC(C)c2nc3ccccc3c(=O)[nH]2)cc1 (stereo not given) | -14 | 8% | -1 | 15µM* | -6 | -27%
Cc1ccc(C2(c3ccccc3)NC(=O)N(CC(=O)NC3(C#N)CCCC3)C2=O)cc1C (stereo not given) | -92* | 13µM* | . | ? | . | -10%
CCc1ccc(C(=O)NCc2ccc(Cl)cc2)cc1 | 97 | 27% | 15* | 21% | 37 | 2%
Cc1c(Cl)cccc1NC(=O)CCN1CCN(C)CC1 | -12 | -4% | -3 | ? | -4 | 8%
CN(C(=O)c1ccccc1)C1c2c(ccc3ccccc23)OCC1CO (stereo not given) | ? | ? | 6 | 24% | -4 | 0%
